Test results: the supplement of paper PMC7858590

System: human monocyte-derived macrophages (polarized)
Test: cell shape (eccentricity) Z-score vs DMSO control; higher = more elongated, M2-like morphology
Conditions: 5 µM; 24 h; macrophage state: M1-polarized (IFNg + TNFa), cytokines present during treatment
Protocol: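 Primary-screen hits were rescreened on polarized hMDMs with the differentiating cytokines (IL-4 + IL-13 or IFNg + TNFa) kept in the medium during treatment with compound at 5 uM for 24 h. The eccentricity Z-score vs DMSO wells is averaged over experiments.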

| Compound | cell shape (Z-score) |
| --- | --- |
| C(=N\NC1=NCCN1)/c1c2ccccc2c(/C=N/NC2=NCCN2)c2ccccc12 | 33.2 |
| NC(=O)Nc1cc(-c2cccc(F)c2)sc1C(=O)N[C@H]1CCCNC1 | 7.81 |
| CCCCCCOc1ccccc1C(N)=O | 3.38 |
| COc1cc2ncnc(Nc3ccc(F)c(Cl)c3)c2cc1OCCCN1CCOCC1 | -0.66 |
| COc1cc2c(Oc3ccc4[nH]c(C)cc4c3F)ncnc2cc1OCCCN1CCCC1 | 12.3 |
| COc1cc(C2OC(c3cc(OC)c(OC)c(OC)c3)C(C)C2C)cc(OC)c1OC (stereo not given) | 4.93 |
| CC1=C(/C=C/C(C)=C/C=C/C(C)=C/CO)C(C)(C)CCC1 | 7.5 |
| Oc1cccc(-c2nc(N3CCOCC3)c3oc4ncccc4c3n2)c1 | -3.07 |
| Clc1ccc(C2(c3ccc(-c4cn[nH]c4)cc3)CCNCC2)cc1 | 24.9 |
| Cn1cc(C2=C(c3cn(CCCSC(=N)N)c4ccccc34)C(=O)NC2=O)c2ccccc21 | 17.6 |
| CNC(=O)c1cc(Oc2ccc(NC(=O)Nc3ccc(Cl)c(C(F)(F)F)c3)cc2)ccn1 | 14 |
| O=C(/C=C/c1ccccc1)c1ccc(O)cc1 | 8.35 |
| C=CC(=O)N1CCC[C@@H](n2nc(-c3ccc(Oc4ccccc4)cc3)c3c(N)ncnc32)C1 | 6.69 |
| C[C@]1(CO)CN(c2cc(C(=O)Nc3ccc4c(c3)-c3c(c(C(N)=O)nn3-c3ccc(F)cc3)CC4)c(Cl)cn2)C[C@@]1(C)CO | -7.03 |
| Nc1ncnc2n[nH]c(Nc3ccc(F)cc3)c12 | 3.71 |
| Oc1cccc(O)c1 | -3.74 |
| Cc1c(C(=O)Nc2ccc(N3C[C@@H](C)O[C@@H](C)C3)nc2)cccc1-c1ccc(OC(F)(F)F)cc1 | 8.76 |
| C#Cc1cccc(Nc2ncnc3cc(OCCOC)c(OCCOC)cc23)c1 | 11.8 |
| Cc1ccc(C(=O)Nc2ccc(S(=O)(=O)O)c3cc(S(=O)(=O)O)cc(S(=O)(=O)O)c23)cc1NC(=O)c1cccc(NC(=O)Nc2cccc(C(=O)Nc3cc(C(=O)Nc4ccc(S(=O)(=O)O)c5cc(S(=O)(=O)O)cc(S(=O)(=O)O)c45)ccc3C)c2)c1 | 6.07 |
| COc1cccc2c1C(=O)c1c(O)c3c(c(O)c1C2=O)C[C@@](O)(C(=O)CO)C[C@@H]3O[C@H]1C[C@H](N)[C@H](O)[C@H](C)O1 | 22 |
| Cc1cc(Nc2nc(N[C@@H](C)c3ncc(F)cn3)ncc2Cl)[nH]n1 | 10.1 |
| N#CCNC(=O)c1ccc(-c2ccnc(Nc3ccc(N4CCOCC4)cc3)n2)cc1 | 22.9 |
| c1ccc(-c2nnc(N3CCOCC3)nc2-c2ccccc2)cc1 | -1.34 |
| O=S(=O)(c1cccc2cnccc12)N1CCCNCC1 | -0.217 |
| CN(C)CCC=C1c2ccccc2COc2ccccc21 | -7.17 |
| COC(=O)C(CCCN=C(N)N)NC(=O)CCCc1c(-c2ccccc2)[nH]c2c(F)cc(F)cc12 (stereo not given) | 0.683 |
| CC1(CCOC2OC(CO)C(O)C(O)C2O)CCC2C(=CCC3C(C)(C(=O)O)CCCC23C)C1 (stereo not given) | -2.26 |
| CC[C@]1(O)C[C@@H]2CN(CCc3c([nH]c4ccccc34)[C@@](C(=O)OC)(c3cc4c(cc3OC)N(C)[C@H]3[C@@](O)(C(=O)OC)[C@H](OC(C)=O)[C@]5(CC)C=CCN6CC[C@]43[C@@H]65)C2)C1 | 6.51 |

Same assay, conditions: 5 µM; 24 h; macrophage state: M2-polarized (IL-4 + IL-13), cytokines present during treatment

| Compound | cell shape (Z-score) |
| --- | --- |
| COC(=O)Nc1nc2cc(Sc3ccccc3)ccc2[nH]1 [Fenbendazole] | -14.3 |
| CC(CCCCC(=O)Nc1ccc(C(F)(F)F)cc1)NCCc1cnc[nH]1 (stereo not given) | -6.34 |
| COc1ccc(C[C@H](N)C(=O)N[C@H]2[C@@H](O)[C@H](n3cnc4c(N(C)C)ncnc43)O[C@@H]2CO)cc1 | -12.5 |
| COC(=O)Nc1nc2ccc(C(=O)C3CC3)cc2[nH]1 | -16.3 |
| Cc1ccc(O)c(N=Nc2ccccc2)n1 | -1.32 |
| Cc1cc2cc3c(C)cc(=O)oc3c(C)c2o1 | 1.88 |
| C#CC1(OCC(O)CN2CCN(c3cccc(C(F)(F)F)c3)CC2)CCCCC1 (stereo not given) | 3.74 |
| COCCCC/C(=N\OCCN)c1ccc(C(F)(F)F)cc1 | -6 |
| O=c1nc2ccccc2c2n1CC(CN1CCN(c3ccccc3)CC1)N2 (stereo not given) | -1.27 |
| CCCCCCCCc1ccc(CCC(N)(CO)CO)cc1 | -15.5 |
| CN(C)CCC=C1c2ccccc2COc2ccccc21 | -5.83 |
| C=C(NC(=O)C(=C)NC(=O)c1csc(C2=N[C@@H]3c4csc(n4)[C@H]4NC(=O)c5csc(n5)[C@H]([C@](C)(O)[C@@H](C)O)NC(=O)[C@H]5CSC(=N5)/C(=C/C)NC(=O)[C@H]([C@@H](C)O)NC(=O)c5csc(n5)[C@]3(CC2)NC(=O)[C@H](C)NC(=O)C(=C)NC(=O)[C@H](C)NC(=O)[C@H]([C@@H](C)CC)N[C@@H]2C=Cc3c([C@H](C)O)cc(nc3[C@H]2O)C(=O)O[C@@H]4C)n1)C(N)=O [Thiostrepton.2mM] | -5.55 |
